# Results filed as inconclusive are left out. Calls of active or inactive are those of the source. The calls were made as follows: active = hit-call score of the fitted dose curve at least 0.9, where 1 is the maximum; inconclusive = response in the unintended direction; inactive = score below 0.9.
# Tests used:
# [1] = target: human Opioid Receptor Mu (Opiate Mu), OPRM1 (gene 4988) (UniProt P35372); assay: NVS_GPCR_hOpiate_mu: NovaScreen (NVS) G Protein-Coupled Receptor Assay for human Opioid Receptor Mu (Opiate Mu) (AID 2283290);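 also: hits lower bound tracer signal versus DMSO meaning displacement of the ligand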
# Sequence of human Opioid Receptor Mu (Opiate Mu), OPRM1 (gene 4988) (P35372 whole entry, looked up): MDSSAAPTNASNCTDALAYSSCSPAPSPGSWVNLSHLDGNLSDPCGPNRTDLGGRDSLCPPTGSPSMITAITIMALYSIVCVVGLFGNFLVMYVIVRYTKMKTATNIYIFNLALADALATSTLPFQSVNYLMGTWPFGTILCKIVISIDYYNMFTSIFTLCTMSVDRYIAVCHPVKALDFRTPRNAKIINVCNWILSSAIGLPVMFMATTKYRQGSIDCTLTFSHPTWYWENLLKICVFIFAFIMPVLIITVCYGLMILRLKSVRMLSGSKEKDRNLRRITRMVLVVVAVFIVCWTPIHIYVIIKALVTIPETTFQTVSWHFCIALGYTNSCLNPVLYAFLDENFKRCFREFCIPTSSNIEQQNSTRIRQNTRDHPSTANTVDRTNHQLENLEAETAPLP
# In short: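 CHO-derived receptor protein, cell-free; radioligand displacement, filtration + scintillation counting, read at 2.5 h. DMSO = negative control/baseline. Primary: 25 uM single conc, duplicate; secondary: concentration series.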
# [2] = target: rat Adrenergic, Alpha 1A Receptor (Adra1A), Adra1a (gene 29412) (UniProt P43140); assay: NVS_GPCR_rAdra1A: NovaScreen (NVS) G Protein-Coupled Receptor Assay for rat Adrenergic, Alpha 1A Receptor (Adra1A) (AID 2283296)
# Sequence of rat Adrenergic, Alpha 1A Receptor (Adra1A), Adra1a (gene 29412) (P43140 whole entry, looked up): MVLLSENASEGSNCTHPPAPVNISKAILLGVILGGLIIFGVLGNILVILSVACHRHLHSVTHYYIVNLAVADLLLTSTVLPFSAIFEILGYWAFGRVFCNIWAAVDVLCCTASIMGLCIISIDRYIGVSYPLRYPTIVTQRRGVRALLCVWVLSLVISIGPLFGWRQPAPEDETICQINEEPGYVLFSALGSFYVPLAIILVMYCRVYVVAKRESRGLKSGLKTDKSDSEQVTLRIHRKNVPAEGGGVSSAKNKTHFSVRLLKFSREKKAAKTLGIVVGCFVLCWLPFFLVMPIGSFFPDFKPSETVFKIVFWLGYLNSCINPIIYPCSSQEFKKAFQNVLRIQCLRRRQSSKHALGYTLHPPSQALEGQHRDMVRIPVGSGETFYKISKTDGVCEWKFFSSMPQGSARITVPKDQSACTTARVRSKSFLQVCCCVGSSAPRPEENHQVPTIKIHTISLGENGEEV
# In short: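 Rat cortical membranes pretreated with chlorethyl clonidine; competitive radioligand displacement, 1 h. Filter-based scintillation counting. Primary screen in duplicate at 25 uM, actives followed in concentration series.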
# [3] = target: rat Adrenergic Receptor, Beta (Adrb), Non-selective Binding, Adrb1 (gene 24925) (UniProt P18090); assay: NVS_GPCR_rAdrb_NonSelective: NovaScreen (NVS) G Protein-Coupled Receptor Assay for rat Adrenergic Receptor, Beta (Adrb), Non-selective Binding (AID 2283298)
# In short: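 Non-selective beta-adrenergic radioligand binding in rat cortical membranes, 1 h incubation, filter-based scintillation read-out. Primary screen 25 uM in duplicate; hits retested in concentration-response up to 50 uM, DMSO baseline.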
# [4] = target: rat Somatostatin Receptor (SST), Sstr1 (gene 25033) (UniProt P28646); assay: NVS_GPCR_rSST: NovaScreen (NVS) G Protein-Coupled Receptor Assay for rat Somatostatin Receptor (SST) (AID 2283314)
# In short: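 Rat forebrain membranes; radioligand displacement read by filter-based scintillation counting 1 h after dosing. Primary screen in duplicate at 25 uM. Actives (e.g., 30% inhibition) were rerun as concentration-response to 50 uM max and fitted against DMSO.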
# Adra2b (gene 24174) = Adra2b (gene 24174) (UniProt P19328); assay: NVS_GPCR_rmAdra2B: NovaScreen (NVS) G Protein-Coupled Receptor Assay for hybird cells Adrenergic, Alpha 2B Receptor (Adra2B) (AID 2283306)
# Sequence of Adra2b (gene 24174) (P19328 whole entry, looked up): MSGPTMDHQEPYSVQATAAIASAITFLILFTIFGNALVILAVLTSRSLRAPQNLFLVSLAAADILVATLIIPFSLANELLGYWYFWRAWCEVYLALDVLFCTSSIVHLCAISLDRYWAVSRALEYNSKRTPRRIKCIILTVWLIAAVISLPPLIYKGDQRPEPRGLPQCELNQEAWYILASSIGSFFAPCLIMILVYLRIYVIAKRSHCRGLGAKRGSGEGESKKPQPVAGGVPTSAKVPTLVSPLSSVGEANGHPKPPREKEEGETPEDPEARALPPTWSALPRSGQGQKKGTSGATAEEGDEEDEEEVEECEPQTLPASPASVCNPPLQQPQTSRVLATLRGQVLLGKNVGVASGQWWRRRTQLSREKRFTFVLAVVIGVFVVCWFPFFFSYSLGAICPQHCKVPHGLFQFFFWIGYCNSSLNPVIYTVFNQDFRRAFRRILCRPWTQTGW
# In short: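 Radioligand filter-binding assay on membrane proteins from neuroglioma/blastoma hybrid cells (rodent), 1 h after dosing; scintillation counting, loss of signal vs DMSO. Primary screen in duplicate at 25 uM, actives then run in concentration series.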
# [5] = target: rat Neurokinin-1 Receptor (NK1), Tacr1 (gene 24807) (UniProt P14600); assay: NVS_GPCR_rNK1: NovaScreen (NVS) G Protein-Coupled Receptor Assay for rat Neurokinin-1 Receptor (NK1) (AID 2283309)
# Sequence of rat Neurokinin-1 Receptor (NK1), Tacr1 (gene 24807) (P14600 whole entry, looked up): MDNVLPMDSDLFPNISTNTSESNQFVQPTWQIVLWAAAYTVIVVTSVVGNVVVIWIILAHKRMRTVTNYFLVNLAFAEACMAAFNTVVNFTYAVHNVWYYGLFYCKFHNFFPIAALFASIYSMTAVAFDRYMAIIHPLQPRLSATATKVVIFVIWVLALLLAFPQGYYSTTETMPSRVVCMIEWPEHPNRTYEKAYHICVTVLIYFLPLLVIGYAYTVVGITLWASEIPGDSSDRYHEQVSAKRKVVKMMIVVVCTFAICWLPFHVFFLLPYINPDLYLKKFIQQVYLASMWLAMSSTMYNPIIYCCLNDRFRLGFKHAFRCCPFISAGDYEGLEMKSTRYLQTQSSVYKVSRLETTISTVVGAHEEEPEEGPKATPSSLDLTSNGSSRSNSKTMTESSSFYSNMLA
# In short: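 Rat submaxillary gland membranes; radioligand displacement read by filter-based scintillation counting after 1 h. Primary screen in duplicate at 25 uM; actives retested in concentration series; loss of binding fitted versus DMSO.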
# [6] = target: rat Adrenergic Receptor, Alpha 2 (Adra2), Non-selective Binding, Adra2a (gene 25083) (UniProt P22909); assay: NVS_GPCR_rAdra2_NonSelective: NovaScreen (NVS) G Protein-Coupled Receptor Assay for rat Adrenergic Receptor, Alpha 2 (Adra2), Non-selective Binding (AID 2283299)
# Sequence of rat Adrenergic Receptor, Alpha 2 (Adra2), Non-selective Binding, Adra2a (gene 25083) (P22909 whole entry, looked up): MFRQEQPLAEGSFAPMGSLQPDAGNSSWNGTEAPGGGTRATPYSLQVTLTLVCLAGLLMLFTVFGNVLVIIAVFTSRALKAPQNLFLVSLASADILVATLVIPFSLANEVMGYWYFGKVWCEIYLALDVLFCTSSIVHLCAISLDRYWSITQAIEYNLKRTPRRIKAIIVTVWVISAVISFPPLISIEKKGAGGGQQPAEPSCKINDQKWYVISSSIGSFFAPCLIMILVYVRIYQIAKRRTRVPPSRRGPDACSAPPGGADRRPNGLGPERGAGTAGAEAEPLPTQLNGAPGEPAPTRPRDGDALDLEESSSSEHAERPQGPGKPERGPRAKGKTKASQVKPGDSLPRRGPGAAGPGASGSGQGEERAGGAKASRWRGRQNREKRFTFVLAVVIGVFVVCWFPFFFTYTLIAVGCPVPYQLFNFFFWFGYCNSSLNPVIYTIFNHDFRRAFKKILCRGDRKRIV
# In short: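 Rat cortical membranes, radioligand competitive displacement read by filter-based scintillation counting 1.25 hours after dosing. Primary screen in duplicate at 25 uM; actives followed up in concentration series.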
# [7] = test system: rat Adrenergic, Alpha 1B Receptor (Adra1B), gene 24173; assay: NVS_GPCR_rAdra1B: NovaScreen (NVS) G Protein-Coupled Receptor Assay for rat Adrenergic, Alpha 1B Receptor (Adra1B) (AID 2283297)
# In short: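 Rat liver membranes, radioligand displacement with filter-based scintillation detection, 1 h incubation. Primary screen in duplicate at 25 uM; actives retested in concentration series; activity relative to DMSO.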
# [8] = target: rat Opioid Receptor, Non-selective Sodium (Na+) Binding, Oprm1 (gene 25601) (UniProt P33535); assay: NVS_GPCR_rOpiate_NonSelectiveNa: NovaScreen (NVS) G Protein-Coupled Receptor Assay for rat Opioid Receptor, Non-selective Sodium (Na+) Binding (AID 2283311)
# Sequence of rat Opioid Receptor, Non-selective Sodium (Na+) Binding, Oprm1 (gene 25601) (P33535 whole entry, looked up): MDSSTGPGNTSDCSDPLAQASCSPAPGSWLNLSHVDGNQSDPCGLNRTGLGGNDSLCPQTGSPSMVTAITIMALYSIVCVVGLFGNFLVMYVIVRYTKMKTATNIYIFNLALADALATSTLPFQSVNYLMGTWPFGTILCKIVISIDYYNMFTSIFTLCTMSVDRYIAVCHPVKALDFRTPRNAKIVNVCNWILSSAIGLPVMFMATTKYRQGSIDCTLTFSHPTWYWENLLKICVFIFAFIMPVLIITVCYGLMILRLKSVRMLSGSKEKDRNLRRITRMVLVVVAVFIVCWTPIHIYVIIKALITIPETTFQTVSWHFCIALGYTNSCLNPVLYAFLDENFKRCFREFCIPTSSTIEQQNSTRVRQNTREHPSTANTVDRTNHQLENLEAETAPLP
# In short: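 Rat forebrain membranes, radioligand displacement with filter scintillation counting, 1.5 h incubation. Screened in duplicate at 25 µM; hits then run in concentration-response up to 50 µM; loss of binding fitted versus DMSO.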
# [9] = target: rat Neonicotinoid receptor (NNR), Chrna7 (gene 25302) (UniProt Q05941); assay: NVS_LGIC_rNNR_BungSens: NovaScreen (NVS) Ligand-Gated Ion Channel Assay for rat Neonicotinoid receptor (NNR) (AID 2283315)
# In short: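 Radioligand displacement binding on rat cortical membranes, 2.5 h incubation, filtration and scintillation counting. Loss of specific binding fitted relative to DMSO.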
# [10] = target: Metabotropic glutamate receptor 1 (Rattus norvegicus) (UniProt P23385); assay: NVS_GPCR_rmMGluR1: NovaScreen (NVS) G Protein-Coupled Receptor Assay for rat Glutamate Metabotropic Receptor 1 (MGluR1) (AID 2283305)
# Sequence of Metabotropic glutamate receptor 1 (Rattus norvegicus) (P23385 whole entry, looked up): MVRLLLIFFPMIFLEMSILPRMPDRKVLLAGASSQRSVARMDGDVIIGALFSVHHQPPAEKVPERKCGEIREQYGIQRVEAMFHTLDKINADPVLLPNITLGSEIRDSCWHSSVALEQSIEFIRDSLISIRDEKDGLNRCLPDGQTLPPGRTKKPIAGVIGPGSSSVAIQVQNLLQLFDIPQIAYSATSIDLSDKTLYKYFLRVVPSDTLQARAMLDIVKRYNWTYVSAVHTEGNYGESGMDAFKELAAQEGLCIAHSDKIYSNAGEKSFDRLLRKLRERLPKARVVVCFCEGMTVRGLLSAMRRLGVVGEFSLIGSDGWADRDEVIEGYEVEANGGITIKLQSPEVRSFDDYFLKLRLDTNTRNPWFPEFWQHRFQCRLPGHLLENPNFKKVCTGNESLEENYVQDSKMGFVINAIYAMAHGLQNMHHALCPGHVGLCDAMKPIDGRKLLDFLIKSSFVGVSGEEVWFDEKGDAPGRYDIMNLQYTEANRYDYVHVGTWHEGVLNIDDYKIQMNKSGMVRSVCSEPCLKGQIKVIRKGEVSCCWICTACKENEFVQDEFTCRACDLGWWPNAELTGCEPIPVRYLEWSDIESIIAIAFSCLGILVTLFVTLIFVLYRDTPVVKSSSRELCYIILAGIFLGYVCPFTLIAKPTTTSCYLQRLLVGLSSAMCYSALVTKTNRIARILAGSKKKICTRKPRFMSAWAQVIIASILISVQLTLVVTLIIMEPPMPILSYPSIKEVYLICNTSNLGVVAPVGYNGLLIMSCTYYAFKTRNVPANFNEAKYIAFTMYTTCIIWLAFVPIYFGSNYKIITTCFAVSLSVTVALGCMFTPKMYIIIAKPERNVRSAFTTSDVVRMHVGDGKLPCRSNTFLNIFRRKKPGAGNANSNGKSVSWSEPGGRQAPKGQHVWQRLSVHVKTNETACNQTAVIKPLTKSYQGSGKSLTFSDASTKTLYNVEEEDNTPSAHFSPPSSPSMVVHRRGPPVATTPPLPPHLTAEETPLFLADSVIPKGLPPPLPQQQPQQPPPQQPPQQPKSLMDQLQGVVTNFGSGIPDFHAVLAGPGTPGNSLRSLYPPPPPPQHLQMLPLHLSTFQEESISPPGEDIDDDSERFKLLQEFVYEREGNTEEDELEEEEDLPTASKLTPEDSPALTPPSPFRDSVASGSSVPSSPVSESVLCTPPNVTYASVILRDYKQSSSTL
# In short: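 Rat cerebellum membrane preparation, radioligand displacement binding read by filter-based scintillation counting 1 hour after dosing. Initial duplicate single-point screen at 25 uM, then concentration-response up to 50 uM; loss of signal versus DMSO baseline scored.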
# [11] = target: rat Neurokinin-3 Receptor (NK3), Tacr3 (gene 24808) (UniProt P16177); assay: NVS_GPCR_rNK3: NovaScreen (NVS) G Protein-Coupled Receptor Assay for rat Neurokinin-3 Receptor (NK3) (AID 2283310)
# Sequence of rat Neurokinin-3 Receptor (NK3), Tacr3 (gene 24808) (P16177 whole entry, looked up): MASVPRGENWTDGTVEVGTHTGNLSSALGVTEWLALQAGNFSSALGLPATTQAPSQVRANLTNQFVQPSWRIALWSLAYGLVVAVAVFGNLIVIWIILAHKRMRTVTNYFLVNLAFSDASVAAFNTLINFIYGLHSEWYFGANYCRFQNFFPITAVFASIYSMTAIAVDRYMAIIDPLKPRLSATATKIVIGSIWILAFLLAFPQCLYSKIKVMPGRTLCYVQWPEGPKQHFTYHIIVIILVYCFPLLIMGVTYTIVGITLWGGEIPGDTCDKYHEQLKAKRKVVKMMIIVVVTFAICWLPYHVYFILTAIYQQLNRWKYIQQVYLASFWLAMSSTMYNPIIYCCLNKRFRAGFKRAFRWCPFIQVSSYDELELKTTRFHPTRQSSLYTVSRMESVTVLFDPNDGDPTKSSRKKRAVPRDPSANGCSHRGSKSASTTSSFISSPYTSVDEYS
# In short: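 Rat cortical membranes; radioligand binding with filtration and scintillation counting, 2 h after dosing. Primary screen in duplicate at 25 uM, then concentration-response up to 50 uM; loss of binding signal relative to DMSO.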
# [12] = target: rat Histamine Receptor (H3), Hrh3 (gene 85268) (UniProt Q9QYN8); assay: NVS_GPCR_rH3: NovaScreen (NVS) G Protein-Coupled Receptor Assay for rat Histamine Receptor (H3) (AID 2283303)
# Sequence of rat Histamine Receptor (H3), Hrh3 (gene 85268) (Q9QYN8 whole entry, looked up): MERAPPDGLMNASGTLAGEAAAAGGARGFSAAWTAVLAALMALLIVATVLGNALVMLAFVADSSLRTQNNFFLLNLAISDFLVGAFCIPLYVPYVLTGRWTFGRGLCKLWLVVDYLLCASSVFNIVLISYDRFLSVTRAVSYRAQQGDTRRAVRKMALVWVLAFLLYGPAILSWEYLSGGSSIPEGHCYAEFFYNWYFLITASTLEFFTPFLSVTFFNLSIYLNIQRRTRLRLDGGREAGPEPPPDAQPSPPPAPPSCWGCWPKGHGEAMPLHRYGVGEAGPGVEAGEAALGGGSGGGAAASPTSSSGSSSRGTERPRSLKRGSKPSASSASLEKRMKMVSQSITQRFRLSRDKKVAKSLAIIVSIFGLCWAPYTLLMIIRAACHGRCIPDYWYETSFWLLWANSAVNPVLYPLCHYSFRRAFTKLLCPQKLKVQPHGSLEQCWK
# In short: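 Rat forebrain membranes incubated 1 h with compound; radioligand displacement measured by filter-based scintillation counting. Single-concentration duplicates at 25 µM, then concentration-response up to 50 µM, relative to DMSO.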
# [13] = target: rat Opioid Receptor, Non-selective Binding, Oprm1 (gene 25601) (UniProt P33535); assay: NVS_GPCR_rOpiate_NonSelective: NovaScreen (NVS) G Protein-Coupled Receptor Assay for rat Opioid Receptor, Non-selective Binding (AID 2283318)
# Sequence of rat Opioid Receptor, Non-selective Binding, Oprm1 (gene 25601) (P33535 whole entry, looked up): as the sequence (P33535 whole entry, looked up) above
# In short: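 Rat forebrain membranes, cell-free radioligand binding with filter-based scintillation counting, read 1.5 h after dosing. Primary screen in duplicate at 25 uM; actives retested in concentration series. Loss of signal versus DMSO baseline scored.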
# [14] = target: rat Serotonin, 5-Hydroxytryptamine Receptor (5HT), Non-Selective Binding, Htr1a (gene 24473) (UniProt P19327); assay: NVS_GPCR_r5HT_NonSelective: NovaScreen (NVS) G Protein-Coupled Receptor Assay for rat Serotonin, 5-Hydroxytryptamine Receptor (5HT), Non-Selective Binding (AID 2283295)
# In short: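 Radioligand displacement on rat cortical membranes, 1 h incubation, filter-based scintillation counting. Primary duplicates at 25 uM, actives retested in concentration series; loss of signal fitted against DMSO as baseline.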
# [15] = target: rat Vasopressin 1 Receptor (V1), Avpr1a (gene 25107) (UniProt P30560); assay: NVS_GPCR_rV1: NovaScreen (NVS) G Protein-Coupled Receptor Assay for rat Vasopressin 1 Receptor (V1) (AID 2283316)
# In short: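 Radioligand binding on rat liver membranes, 1.5 h incubation, filter-based scintillation counting. Single 25 uM screen in duplicate; chemicals meeting threshold (e.g. 30% inhibition) run in concentration-response up to 50 uM.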
structure (smiles),measurement,setting,value
c1ccc2cc3ccccc3cc2c1,outcome,[1],inactive
CCCCCCCC1CCC(=O)O1 (centres undefined),outcome,[2],inactive
same,outcome,[3],inactive
same,outcome,[4],inactive
CCCCCCCC/C=C\CCCCCCCC(=O)OC[C@@H](O)[C@H]1OC[C@H](O)[C@H]1O,outcome,[1],inactive
same,outcome,Adra2b (gene 24174),inactive
CCCOc1ccc(S(=O)(=O)N2CCN(CC)CC2)cc1-c1nc2c(CC)n(Cc3ccccn3)nc2c(=O)[nH]1,AC50,[5],12.6 µM (active)
CCCCCCCCN(C)C,outcome,[6],inactive
same,outcome,Adra2b (gene 24174),inactive
COc1cc(C(C)C)c2c(c1)S(=O)(=O)N(COc1cc(=O)n3cccc(OCCN4CCCCC4)c3n1)C2=O,outcome,[1],inactive
same,outcome,[2],inactive
same,AC50,[7],3.17 µM (active)
same,AC50,[6],4.16 µM (active)
same,AC50,Adra2b (gene 24174),2.98 µM (active)
same,AC50,[8],8.62 µM (active)
same,outcome,[9],inactive
CCCCN1C(=O)[C@@H]([C@H](O)C2CCCCC2)NC(=O)C12CCN(Cc1ccc(Oc3ccc(C(=O)O)cc3)cc1)CC2,AC50,[10],9.81 µM (active)
same,outcome,[11],inactive
Cc1nccn1-c1ccc(Sc2cccc(C3(C(N)=O)CCOCC3)c2)cc1,AC50,[6],11.1 µM (active)
same,AC50,[12],25 µM (active)
same,AC50,Adra2b (gene 24174),8.46 µM (active)
same,AC50,[5],25 µM (active)
same,outcome,[8],inactive
same,outcome,[13],inactive
Cc1ncc([C@@H](CCCCCCc2ccc3c(n2)NCCC3)CC(=O)O)cn1,outcome,[14],inactive
same,AC50,[13],25 µM (active)
CCc1ccc(O)c(C(C)(C)C)c1,outcome,[2],inactive
CCN(CC)C(=S)SSC(=S)N(CC)CC,outcome,[1],inactive
same,outcome,[7],inactive
same,AC50,[12],16.2 µM (active)
same,outcome,[8],inactive
same,AC50,[15],15.6 µM (active)
OCC(CO)(CO)CO,outcome,[11],inactive
C=CCc1cc(S(=O)(=O)c2ccc(O)c(CC=C)c2)ccc1O,AC50,[1],4.83 µM (active)
same,outcome,[7],inactive
same,AC50,[8],16.1 µM (active)
same,AC50,[13],13.1 µM (active)
O=C(O)c1ccc2c(c1)nc(C(=O)NC1CCN(C3CC3)CC1)n2Cc1cc(-c2ccc(Cl)s2)on1,AC50,[6],3.26 µM (active)
same,AC50,Adra2b (gene 24174),0.395 µM (active)
